Screens from PubChem BioAssay.
This is a sample that favours compounds with a hit; in the whole collection about 1.1% have one here.
GalR3 antag – GalR3 antagonists in HEK293 cells, primary screen, cell-based, fluorescence readout | inhibition, % at 3 µM | HEK293 GalR3-CNG cAMP membrane potential fluorescence; galR3 body fused to GalR1 C-terminus | Galanin receptor type 3 (Homo sapiens), O60755 | 360,000 tested, 0.44% active;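 active = inhibition above the screen-wide average plus 3 SD, cut at about 13% in these data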;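 also: forskolin and galanin both at EC90 stimulate the cells; cAMP rise reported by CNG channel membrane potential dye signal; 0% = forskolin plus galanin with DMSO and 100% = forskolin alone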
Target sequence (O60755 1-299 limits assumed): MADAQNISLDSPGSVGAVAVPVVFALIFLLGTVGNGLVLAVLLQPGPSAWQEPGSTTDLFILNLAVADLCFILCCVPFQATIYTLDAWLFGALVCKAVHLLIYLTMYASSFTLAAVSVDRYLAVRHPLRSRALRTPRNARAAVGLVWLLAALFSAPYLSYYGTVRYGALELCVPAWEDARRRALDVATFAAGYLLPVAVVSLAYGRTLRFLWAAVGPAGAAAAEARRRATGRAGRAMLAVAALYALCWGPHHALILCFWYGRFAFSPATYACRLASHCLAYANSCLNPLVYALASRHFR
SRC2 inh – inhibition of GAL4-SRC2 driven luciferase reporter, primary screen, SRC2 inhibitor project, cell-based, luminescence. inhibition, % at 9 µM. 370,000 tested, 0.17% active. HEK293 GAL4-SRC2 luciferase reporter. AID 651957, 2012. Nuclear receptor coactivator 2 (Homo sapiens), Q15596;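 active = inhibition above the mean inhibition of all tested compounds plus 3 SD, set per campaign, cut at about 52% in these data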;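 also: 0% = DMSO treated cells and 100% = cells given Gossypol at 36 µM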
SRC3 inh – SRC3 coactivator transcriptional activity inhibitors, primary screen, cell-based, luminescence | Nuclear receptor coactivator 3 (Homo sapiens), Q9Y6Q9 | HEK293 GAL4-SRC3 luciferase reporter | inhibition, % at 3.6 µM | 360,000 tested, 0.17% active;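 active = inhibition above a per-campaign cutoff, the mean of all compounds plus 3 SD, cut at about 60% in these data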;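 also: 0% = DMSO-treated cells and 100% = gossypol-treated cells at 36 µM; higher means less SRC3-driven luciferase light from the GAL4 reporter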
NR2F2 inh – NR2F2 transcriptional activity inhibitors, primary screen, cell-based, luciferase reporter, HEK293T, luminescence | COUP transcription factor 2 (Homo sapiens), P24468 | HEK293T NGFI-A luciferase reporter | inhibition, % at 8.6 µM | 370,000 tested, 0.7% active;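 active = inhibition above a per-plate cutoff, mean inhibition of test wells between control levels plus 3 SD, cut at about 38% in these data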;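 also: cells cotransfected with COUP-TFII expression vector driving the NGFI-A reporter; 0% = median of COUP-TF2 test wells and 100% = reporter-only cells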
SRC1 inh – SRC1 coactivator transcriptional activity inhibitors, primary screen, cell-based, luminescence. HEK293 GAL4-SRC1 luciferase reporter. AID 588354, 2011. 360,000 tested, 0.12% active. inhibition, % at 3.6 µM. Nuclear receptor coactivator 1 (Homo sapiens), Q15788;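 active = inhibition above the campaign mean plus 3 SD, with each screening campaign given its own cutoff, cut at about 60% in these data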;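 also: 0% = DMSO treated cells and 100% = gossypol at 36 µM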
LRH-1 inv ag – LRH-1 (NR5A2) inverse agonists, primary screen, cell-based, luminescence, HEK293T, StAR-luciferase reporter; Nuclear receptor subfamily 5 group A member 2 (Homo sapiens), O00482; LRH-1 transfected, 24 h; inhibition, % at 3.6 µM; 360,000 tested, 0.13% active; AID 602396, 2012;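 active = inhibition above the mean inhibition of all tested compounds plus 3 SD, cut at about 73% in these data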;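 also: 0% = DMSO wells and 100% = reporter-only cells lacking LRH-1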
GalR3 conf – GalR3 antagonist hit confirmation, cell-based, fluorescence, triplicate. shares compounds with GalR3 antag. inhibition, % at 3 µM. HEK293 GalR3 CNG cAMP biosensor, membrane potential fluorescence; galR3 fused to GalR1 carboxy tail; challenged with forskolin and galanin at EC90. 1,600 tested, 59% active;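 active = inhibition above the primary screen's cutoff, the mean inhibition of all screened compounds plus 3 SD, cut at about 13% in these data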;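 also: 0% = forskolin plus galanin and 100% = forskolin alone with DMSO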
CNG parental – nonspecific cAMP agonists in parental HEK-CNG cells, counter-screen for GalR3 antagonist project, cell-based, fluorescence, high throughput. shares compounds with GalR3 antag. HEK293-CNG parental cells, cAMP membrane potential fluorescence; normalised: DMSO wells 0%, forskolin wells 100%. activation, % at 3 µM. 1,600 tested, 10% active; in the data active = activation above about 1.3%
The depositor's hits bear a star; · = not tested or not shown.

SMILES	GalR3 antag	SRC2 inh	SRC3 inh	NR2F2 inh	SRC1 inh	LRH-1 inv ag	GalR3 conf	CNG parental
O=C(CSc1ncc(C(F)(F)F)cc1Cl)NCC1CCCO1 (stereo not drawn)	13*	-10	8	-23	4	12	2	1
CCOC(=O)C1=C(C)NC2=C(C(=O)c3ccccc32)C1c1ccc(O)cc1 (stereo not drawn)	20*	-9	11	-9	-4	8	8	0
O=C(Cc1ccsc1)N1CCc2c([nH]c3ccccc23)C1c1ccccn1 (stereo not drawn)	16*	-15	2	8	-23	5	-1	0
CN(C)S(=O)(=O)N1CCC(Oc2ccc(C(=O)NC3Cc4ccccc4C3)cc2)CC1	30*	-4	-2	23	-5	-11	99*	0
Cc1cc(C)c(C#N)c(SCc2nnc(-c3ccccc3[N+](=O)[O-])o2)n1	9	-47	-68	-47	-93	-163	·	·
COCC1CCCN(Cc2cn(-c3ccccc3F)nc2-c2cc(C)sc2C)C1 (stereo not drawn)	3	0	-7	4	-14	-9	·	·
CCOC(=O)[C@]12CCCCC/C=C\1N(Cc1ccc(OC)cc1)C(=O)[C@H]2CC(=O)N1CCCCC1	·	-3	·	8	·	·	·	·
COCCCNC(=O)C(=O)Nc1ccc2c(c1)N(S(=O)(=O)c1cccs1)CCC2	16*	6	4	-46	-15	11	6	2.1*
CCO[C@@H]1OC(C(N)=O)=C[C@H](c2ccc(C(F)(F)F)cc2)[C@H]1CCCO	16*	-15	-5	-18	-2	-12	5	0
CCOC(=O)N/N=C/c1ccc(N(CC)CC)cc1O	-1	-69	-16	-25	-36	-55	·	·
CCCC1CCC2(CCC(=O)N2CCSc2ccccc2)CC1 (stereo not drawn)	·	2	·	-8	·	·	·	·
CC(=O)c1c(C)[nH]c(C(=O)OCC(=O)Nc2cc(Cl)ccc2[N+](=O)[O-])c1C	93*	21	18	-12	-18	32	50*	-1
COc1ccc(N2CCN(Cc3nc4c(c(=O)[nH]c(=O)n4C)n3CC(C)=O)CC2)cc1	13*	-27	-5	-5	-3	-25	1	0
Cc1cccc(-n2c(SCC(=O)N3CC(=O)Nc4ccccc43)nc3ccccc3c2=O)c1	15*	11	-20	-7	-8	18	3	1
Cc1cc(Br)cn2c(Cc3cccc(Cl)c3)c(-c3ccco3)nc12	40*	-40	·	10	·	-2	41*	0
CC1CCCCN1S(=O)(=O)c1ccc(S(=O)(=O)N(Cc2ccccc2)Cc2ccco2)cc1 (stereo not drawn)	13*	19	-1	0	3	-6	11	-1
O=C(CCN1CCN(c2ccccc2)CC1)c1ccc(Cl)cc1	-7	-6	5	-1	-8	-3	·	·
Cc1nc(C)n(CCNS(=O)(=O)c2ccc(C)c(C)c2)n1	18*	5	3	-1	16	17	-4	0
Cc1ccc(Cn2nnc3c2-c2cc(F)ccc2S(=O)(=O)N(C(C)(C)C)C3)cc1	·	-12	·	9	·	·	·	·
CSc1ccc(C=Nn2c(-c3cc(C)[nH]n3)n[nH]c2=S)cc1	·	6	·	-4	·	·	·	·
Clc1ccc(COc2cccc(CNCc3ccncc3)c2)cc1	32*	27	14	32	11	45	93*	1
CCOc1cc(C2C3=C(CC(C)(C)CC3=O)Nc3n[nH]c(C)c32)ccc1O (stereo not drawn)	31*	-2	11	-8	4	4	40*	0
COCC(C)n1c(C)cc(C(=O)COC(=O)c2ccc3c(c2)NC(=O)CS3)c1C (stereo not drawn)	17*	-15	11	-5	4	1	10	0
O=C(Nc1nc(-c2cc(F)ccc2F)cs1)C1=NN(c2ccccc2)C(=O)CC1	-2	-15	0	-1	-9	0	·	·
O=C(C=C=Nc1ccccc1)C(=O)N=C=Cc1ccccc1	18*	-9	-4	-36	3	1	10	0
SMILES	GalR3 antag	SRC2 inh	SRC3 inh	NR2F2 inh	SRC1 inh	LRH-1 inv ag	GalR3 conf	CNG parental
CCn1cc(CCCC(=O)NCc2ccccc2OC)c2ccccc21	-8	2	3	2	2	-7	·	·
COC(=O)C1=C(C)N(C)C(=NCc2cc(OC)c(OC)c(OC)c2)NC1c1cccc(C(F)(F)F)c1 (stereo not drawn)	-4	-9	·	3	·	·	·	·
COC(=O)c1cc2c(c3c4cc(C)ccc4n(S(=O)(=O)c4cccc(C)c4)c13)C(=O)N(C)C2	-7	-21	·	-9	·	·	·	·
COc1ccc(N2CCCN(CC(=O)Nc3ccccc3C)CC2)cc1	·	16	·	15	·	·	·	·
Cc1nn(-c2ccccc2)c(Cl)c1/C=C(/CC(=O)O)c1nc2ccccc2s1	-6	12	-3	5	4	-8	·	·
COc1cc(-c2coc3c(C(=O)NCc4ccc(N(C)C)cc4)cccc23)ccc1O	-3	-20	-6	-6	-1	22	·	·
COc1cccc(CN(C)[C@H]2C[C@H]3c4[nH]c5ccccc5c4CCN3C[C@H]2[C@H](C)O)c1OC	-3	-4	·	-10	·	·	·	·
CCOc1cc(C2NC(=O)NC(C)=C2C(=O)OCc2ccccc2)ccc1O (stereo not drawn)	13*	3	-4	-9	-26	-15	15*	0
COc1ccc(NC(=O)C(=S)N2CCCC2)cc1	16*	-8	-14	-33	-22	-19	1	0
O=S(=O)(Nc1nc2ccccc2nc1NCC1CCCO1)c1cc(Cl)ccc1Cl (stereo not drawn)	15*	-2	12	-1	-19	0	1	0
COc1ccc(-c2ccc(-c3cc(=O)oc4c(C(C)C)ccc(C)c34)cc2)cc1	23*	-17	6	-48	3	2	13*	0
C/C(=N\Nc1ccc2nncn2n1)c1ccco1	-5	12	13	-4	-12	-24	·	·
Cc1ccc(S(=O)(=O)Nc2ncnc3sc(C)c(C)c23)cc1	-8	-22	-9	2	4	6	·	·
CCCCCC(O)C=CC1C(O)CC(O)C1CC=CCCCC(=O)O (stereo not drawn)	96*	-11	-6	-7	-24	16	95*	0
